The campaign covered roughly 110,000 compounds. About 1,400 (1.3%) were called active.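 How the source made its calls: active means Z score or B-score, a plate-position-corrected score, falls beyond the plate's 99.7% confidence bounds, in either direction; inactive means both scores lie inside the 99.7% bounds.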 The entries come from a sample that favours actives as a whole.
The compounds below were run against Sodium-dependent dopamine transporter (Homo sapiens) (UniProt Q01959) (assay: changed hDAT dopamine uptake under cocaine IC80, either direction, primary screen, cocaine antagonist project, cell-based, LLC-PK1 hDAT, [14C]-dopamine uptake, MLSMR (AID 449768;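 further: scored against the spread of the other compound wells on the same plate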)). Details: LLC-PK1 hDAT cells, [14C]-dopamine uptake with cocaine IC80; at 10 µM; actives deviate in either direction.
Sodium-dependent dopamine transporter (Homo sapiens), sequence (Q01959 whole entry, looked up): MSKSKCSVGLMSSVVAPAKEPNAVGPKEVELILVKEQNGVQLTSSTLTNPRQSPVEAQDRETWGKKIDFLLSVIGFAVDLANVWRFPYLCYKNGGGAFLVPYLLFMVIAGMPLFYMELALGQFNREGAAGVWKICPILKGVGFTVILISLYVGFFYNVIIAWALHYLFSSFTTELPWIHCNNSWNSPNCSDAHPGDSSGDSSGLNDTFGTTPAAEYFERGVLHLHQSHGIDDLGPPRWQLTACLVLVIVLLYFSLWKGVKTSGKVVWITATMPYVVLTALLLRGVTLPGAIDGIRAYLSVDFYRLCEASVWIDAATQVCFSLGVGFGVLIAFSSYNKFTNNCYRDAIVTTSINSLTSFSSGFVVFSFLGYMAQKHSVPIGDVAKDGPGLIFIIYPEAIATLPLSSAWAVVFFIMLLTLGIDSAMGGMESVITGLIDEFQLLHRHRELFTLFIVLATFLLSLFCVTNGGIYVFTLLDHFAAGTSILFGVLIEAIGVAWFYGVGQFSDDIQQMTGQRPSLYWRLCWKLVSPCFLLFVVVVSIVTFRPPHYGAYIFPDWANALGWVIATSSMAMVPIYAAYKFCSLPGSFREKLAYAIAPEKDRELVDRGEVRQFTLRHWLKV

B-score, active:
Cc1ccc(/C=N/NC(=O)C(NC(=O)c2ccccc2)c2n[nH]c(=O)c3ccccc23)cc1 (centres undefined) 5.41, COc1ccccc1NC(=O)CSc1nnc(-c2ccoc2C)n1CCc1ccccc1 2.44, Cc1ncn(C23CC4CC(CC(O)(C4)C2)C3)n1 -8.14, CCCc1nc2c(C)cc(-c3nc4ccccc4n3C)cc2n1Cc1ccc(-c2ccccc2C(=O)O)cc1 3.87, O=S(=O)(c1cccc(-c2nnc(SC(F)F)n2-c2ccccc2)c1)N1CCCCC1 -7.23, CC(=O)Oc1ccccc1C(=O)Nc1ncc([N+](=O)[O-])s1 -5.94, Cc1ccc(Cc2c(C)nc3nc(SCC(=O)NCCN4CCOCC4)nn3c2C)cc1 2.86, Cc1c(NC(=O)C(C)OC(=O)c2cc3c4ccccc4n(C)c3s2)c(=O)n(-c2ccccc2)n1C (centres undefined) 4.67, Cc1nc(SCC(=O)N2CC(=O)Nc3ccccc32)c2c(C)c(C)sc2n1 2.75, O=C(Nc1nc2ccc(S(=O)(=O)N3CCCC3)cc2s1)C1CCCO1 (centres undefined) 2.39, CCS(=O)(=O)Nc1cc(C(=O)OC)ccc1C(=O)OC 6.13, CCOC(=O)c1cc(-c2nnc(-c3cc(OC)c(OC)c(OC)c3)o2)c(C)nc1C 1.41, CC1(C)OC(=O)N2CCc3ccccc3C21C (centres undefined) -8.52, CCN(CC)C(=O)CSc1ncnc2c1cnn2-c1ccccc1 3.2, CCCCOC(=O)Nc1nccs1 16.3, Cc1cccc(NC(=O)c2sc3nc4c(c(-c5ccco5)c3c2N)CCC4)c1 -8.82

B-score, inactive:
CN1CCN(C(CNS(=O)(=O)c2cccs2)c2cccnc2)CC1 (centres undefined) -0.00301, C[C@@H]1NC(=O)c2cc([N+](=O)[O-])cc(F)c2NCCC[C@@H](C(N)=O)NC(=O)[C@H](CC(N)=O)NC1=O -0.649, Cc1nc(SCC(=O)Nc2cc(C)on2)c2c(C)c(C)sc2n1 0.457, CCOC(=O)CNC(=O)CSc1nnc(-c2cccc(OC)c2)n1CC 0.102, C#CCNC(=O)C1=C[C@@H](c2ccccc2)[C@H](CCCO)[C@@H](OCC)O1 -0.204, C#Cc1ccc([C@@H]2C=C(C(=O)O)O[C@H](OCCCCO)C2)cc1 -0.622, CNC(=O)c1[nH]cnc1C(=O)N[C@@H](CC(C)C)C(=O)OCc1ccccc1 -0.0072, Cc1nnc(NC(=O)Nc2ccc(Cl)c(Cl)c2)s1 -0.308, CCCn1c(SCC(=O)Nc2cccc(C(=O)OCC)c2)nnc1-c1ccoc1C -0.483, Cc1ccc(C(=O)N/N=C/c2sc(=O)n(Cc3cccc(C(=O)O)c3)c2Cl)cc1 0.653, CCOC(=O)c1c(NC(=O)C(C)Sc2c[nH]c3ccccc23)sc2c1CCC2 (centres undefined) -0.485, C#CCOCCOCCOCCNc1nc(N2CCN(C(=O)[C@H](CCC(=O)O)n3cc(C(N)CO)nn3)CC2)nc(N2CCN(C(=O)[C@H](CCCCN)n3cc(C(N)CC(C)C)nn3)CC2)n1 (some centres undefined) -0.496, Cc1nc(C(=O)Nc2ccc(Cl)cc2)sc1C1(C)CC(c2ccccc2)=NO1 (centres undefined) 0.677, Cc1ccc(Cn2c(NC(=O)c3ccco3)nc3ccccc32)cc1 -0.191, CC(Sc1nc2c([nH]c3ccccc32)c(=O)n1C)c1ccccc1 (centres undefined) 0.73, O=C(Nc1ccon1)c1cccc(Cl)c1 0.0619, CCO[C@@H]1OC(C(=O)NCc2nc3ccccc3[nH]2)=C[C@H](C2CCCCC2)[C@H]1CCCO 0.35, CC1=C(C(=O)OCc2ccccc2)C(c2ccc(C(F)(F)F)cc2)NC(=O)N1CCCCCC(=O)O (centres undefined) 0.765, CCCC[C@@H]1CN=C(N)N1CCCC 0.44, CC1(C)CC[C@]2(C(=O)O)CC[C@]3(C)C(=CCC4[C@@]5(C)CC[C@H](O)C(C)(C)C5[C@H](O)C[C@]43C)[C@@H]2C1 (some centres undefined) 1.56, CC(=O)NC(Cc1ccc(F)cc1)C(=O)O (centres undefined) -0.111, COc1ccc(SCCN2CCN(CC(C)C)CCC2=O)cc1 -0.972, C[C@@H](C(=O)N1CCNCC1)n1cc(CCC(=O)O)nn1 -0.0383, CCCc1nc2ccccc2c(C(=O)OCc2nnc(-c3cc(OC)c(OC)c(OC)c3)o2)c1CC 0.135, Cc1nc(-c2ccc(Cl)cc2)sc1C1(C)CC(c2ccccc2F)=NO1 (centres undefined) -0.519, C[C@@H]1CC[C@]2(O[C@@H](CCO)C[C@H](O)[C@H]2O)O1 -0.347, O=C(Nc1ccc2oc(-c3ccc4ccccc4c3)nc2c1)c1cccs1 -1.07, COC(C/C=C/C(=O)[C@@H](C)OCc1ccccc1)OC 0.0548, O=S(=O)(c1cccc(S(=O)(=O)N2CCC(n3nnc4ccccc43)CC2)c1)N1CCCCC1 0.575, CCOC(=O)c1[nH]c2ccc(OC)cc2c1NC(=O)N1CCOCC1 2.03, CCOC(=O)c1sc(NC(=O)c2ccncc2)nc1C 0.297, O=C(c1ccccc1)c1cc(-c2ccccn2)c(N2CCOCC2)s1 1.13, CCCNC(=O)Nc1ccccc1C(=O)Nc1ccc(OC)cc1 1.39, COC(=O)CNC(=O)c1ccccc1[N+](=O)[O-] -0.561, O=C1c2ccccc2S(=O)(=O)c2cc(N3CCN(c4ccccn4)CC3)ccc21 0.34, Cc1ccc(OCC(=O)Nc2ccc(-c3nnc(-c4ccco4)o3)cc2)cc1 -0.0188, NC(=O)C[C@@H]1NC(=O)CNC(=O)c2cc([N+](=O)[O-])cc(I)c2NCCC(C(N)=O)NC1=O (some centres undefined) 0.453, Cc1ccc(/C=N/NC(=O)c2sccc2OCc2ccc(F)cc2)cc1 -0.168, NC(=O)C1=C[C@@H](c2csc3ccccc23)C[C@@H](OCc2ccc(CO)cc2)O1 0.21, O=C(Nc1ccccc1[N+](=O)[O-])C1C(c2ccccc2)=C1c1ccccc1 -0.499, COc1ccc(OCCCC(=O)Nc2nnc(C3CCCO3)s2)cc1 (centres undefined) -0.0765, CCn1c(SCC(=O)Nc2nc3ccc(OC)cc3s2)nnc1-c1ccoc1C 0.56, COC(C[C@@H](O)[C@H](C)[C@H](O)COCc1ccccc1)OC -0.281, O=c1[nH]snc1-c1c(Cl)cccc1Cl 1.69, COC(C[C@H](O)CC(=O)[C@@H](C)OCc1ccccc1)OC -0.99, C/C=C(/C)C(=O)O[C@@H]1c2cc3c(c4c2[C@@]2(CO4)C(=O)C(OC)=C(OC)C=C2C[C@@H](C)[C@H]1C)OCO3 -0.0544, CCC(=O)NCCc1nc2ccccc2n1CC -0.73, O=C(Cn1cnc2c(cnn2-c2ccccc2)c1=O)NCc1ccccc1 -0.925, C#CCCOC(=O)N1C2=NC(C(=O)OC)=C(C(=O)OC)[C@@H]3N(C)c4ccc(OC)cc4[C@]23C[C@H]1C(=O)OC -0.658, COc1ccc(C2/C=C\CN(S(=O)(=O)c3cccs3)CC(=O)N2Cc2ccc(F)cc2)cc1 (centres undefined) 0.769, C#CCOCCOCCOCCNc1nc(N2CCN(C(=O)[C@H](C(C)C)n3cc(CCO)nn3)CC2)nc(N2CCN(C(=O)[C@H](C(C)C)n3cc(CCO)nn3)CC2)n1 -0.703, Cc1cn(C)c(=O)n(C)c1=O -1.72, Cc1ccc(S(=O)(=O)C(C#N)c2nc3ccccc3nc2N2CCCC2)cc1C (centres undefined) 1.69, NC(=O)CC[C@@H]1NC(=O)[C@@H]2CCCN2C(=O)c2cc([N+](=O)[O-])cc(F)c2NCCC[C@@H](C(N)=O)NC1=O -0.0519, COc1cccc(N2C(=O)C3CCCN3C2c2ccc(F)cc2)c1 (centres undefined) -0.103, CCN1C(=O)N[C@@H](CCc2ccccc2)C(C(=O)OC)=C1C 0.0945, CC(C)n1cnc2c(Nc3cccc(Cl)c3)nc(N(CCO)CCCO)nc21 0.4, CCCCN1C(N)=NC[C@@H]1CC1CCCCC1 -1.39, O=C1CC2(CCCC2)Oc2ccc(Cl)cc21 0.175, C=C1CCN([C@H](C(=O)NCc2cc(OC)c(OC)c(OC)c2)C(C)C)S(=O)(=O)c2ccccc21 1.09, O=C1NC[C@@H](Cc2ccc(O)cc2)N(CCc2cccc(F)c2)C1=O 0.0299, COC(=O)C(NC(=O)c1ccc(OC)cc1)(Nc1ncc(S(=O)(=O)c2ccc([N+](=O)[O-])cc2)s1)C(F)(F)F (centres undefined) 1.29, Cc1ccc(S(=O)(=O)N2CCC(C(=O)NCC3CCCO3)CC2)cc1 (centres undefined) -0.801, C#CCOCCOCCOCCNc1nc(N2CCN(C(=O)[C@H](Cc3ccc(O)cc3)n3cc(C(N)CC(C)C)nn3)CC2)nc(N2CCN(C(=O)[C@H](CCC(=O)O)n3cc(C(N)[C@H](C)CC)nn3)CC2)n1 (some centres undefined) -0.0315, Cc1cc(C)cc(OCC(=O)Nc2nc3ccc([N+](=O)[O-])cc3s2)c1 0.303, OCC[C@H]1C[C@H](O)[C@@H](O)[C@]2(CCCCO2)O1 -1.31, O=C(O)C1=C[C@H](c2cccs2)C[C@H](OCCCCO)O1 -0.012, CCCCN1C(=S)NC[C@@H]1C(C)CC (some centres undefined) -0.761

Source: PubChem BioAssay AID449768 (Vanderbilt High Throughput Screening Facility, 2010)
